The results in this text go back to PubChem BioAssay (EPA / NIEHS).

Results filed as inconclusive are left out. Some compounds were tested as several samples or in several runs, with calls that do not always agree. Activity calls are given as the source filed them. Rule for the calls, unless noted: active = hit-call score of the fitted dose curve at least 0.9, where 1 is the maximum; inactive = score below 0.9.

Read-out in assay [1]: Interleukin-10 (IL10), IL10 (gene 3586)
The experiment in a line: BSK_IMphg_IL10: BioMAP Diversity Plus: IMphg Assay for Interleukin-10 (IL10) Biomarker Activity (AID 2284294). The following applies: primary human endothelial cells with macrophages. The procedure, abridged: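 IL-10 read by ELISA after 24 h chemical exposure of primary human venular endothelial cell/macrophage cocultures, with DMSO as baseline. Parallel SRB staining (560 nm) gauged overt cytotoxicity.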

Assay [2] in a line: BSK_IMphg_SRB.Mphg: Macrophage Viability Assessment in the BioMAP Diversity Plus: IMphg Assay (AID 2284295). The following applies: primary human endothelial cells with macrophages. The procedure, abridged: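 Cytotoxicity read-out: parallel cultures fixed with 10% TCA, stained with 0.1% sulforhodamine B, read at 560 nm. System combines venular endothelium and macrophages; sampled 24 h post-dosing, fitted positively relative to DMSO control.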

Read-out in assay [3]: Thrombomodulin, THBD (gene 7056)
The experiment in a line: BSK_LPS_Thrombomodulin: BioMAP Diversity Plus: LPS Assay for Thrombomodulin Biomarker Activity (AID 2284296). The following applies: primary human HUVEC with PBMC. The procedure, abridged:
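Thrombomodulin on the surface of LPS-activated endothelial/PBMC co-cultures was quantified by ELISA at 24 hours post-dosing, with DMSO as baseline. Parallel SRB total-protein staining flagged overt cytotoxicity.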

Read-out in assay [4]: CD69, CD69 (gene 969)
Briefly: BSK_LPS_CD69: BioMAP Diversity Plus: LPS Assay for CD69 Biomarker Activity (AID 2284303). The following applies: primary human HUVEC with PBMC. The procedure, abridged: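 CD69 surface levels were read by ELISA after 24 h chemical treatment of an LPS-stimulated HUVEC plus PBMC co-culture; positive-direction fit against DMSO vehicle.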

A short description of assay [5]: IUF_NPC2c_oligodendrocyte_migration_120hr: Leibniz Research Institute for Environmental Medicine (IUF) 120-hour Neural Progenitor Cell Migration Assay for Oligodendrocyte Migration (NPC2c) (AID 2284297). The procedure, abridged: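 Read-out is the mean distance of O4-positive oligodendrocytes from the sphere core edge at 120 h, normalized to radial glia migration and fitted in the gain direction against DMSO. Spheres of primary human neural progenitors differentiated on laminin under continuous compound exposure.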

Assay [6] can be described thus: IUF_NPC2a_radial_glia_migration_120hr: Leibniz Research Institute for Environmental Medicine (IUF) 120-hour Neural Progenitor Cell Migration Assay for Radial Glia Migration (NPC2a) (AID 2284298). The procedure, abridged: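 Readout: distance in um from sphere core edge to migration-area edge, derived from Hoechst nuclei density with a threshold-defined polynomial boundary. Spheres: hNPC, GW 16-19, 0.3 mm, on PDL/laminin; exposure 5 days; DMSO is baseline.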

The nature of assay [7]: IUF_NPC2a_radial_glia_migration_72hr: Leibniz Research Institute for Environmental Medicine (IUF) 72-hour Neural Progenitor Cell Migration Assay for Radial Glia Migration (NPC2a) (AID 2284299). The procedure, abridged: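 Single 0.3 mm neurospheres were plated per well in N2 differentiation medium and exposed from the start of differentiation. After 72 hours, brightfield images were taken and radial glia migration from the sphere core edge was measured manually in four directions, averaged per well.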

Assay [8] is described as follows: IUF_NPC2b_neuronal_migration_120hr: Leibniz Research Institute for Environmental Medicine (IUF) 120-hour Neural Progenitor Cell Migration Assay for Neuron Migration (NPC2b) (AID 2284300). The procedure, abridged:
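Read-out is mean distance from sphere edge to each TUBB3-positive neuron at 120 h, expressed relative to radial glia migration distance and to DMSO baseline. Single 0.3 mm human NPC spheres differentiated on laminin under continuous compound exposure.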

Assay [9] is described as follows: IUF_NPC3_neuronal_differentiation_120hr: Leibniz Research Institute for Environmental Medicine (IUF) 120-hour Neuronal Differentiation Assay (NPC3) (AID 2284301). The procedure, abridged: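 Neuronal differentiation of primary human neural progenitors measured by high-content imaging: percent TUBB3+ of Hoechst+ nuclei within migrated area at 120 h, seven-point serial dilution plus solvent control, gain or loss relative to DMSO.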

A short description of assay [10]: IUF_NPC5_oligodendrocyte_differentiation_120hr: Leibniz Research Institute for Environmental Medicine (IUF) 120-hour Oligodendrocyte Differentiation Assay (NPC5) (AID 2284304; active = hit-call score of the fitted dose curve at least 0.9, where 1 is the maximum;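 note: primary human fetal neural progenitor spheres plated to migrate and differentiate; share of O4-positive cells among Hoechst nuclei found by CNN image analysis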). The procedure, abridged: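 Oligodendrocyte differentiation was scored after 120 h as the O4-positive share of Hoechst-stained nuclei across the neurosphere migration area, using a trained convolutional neural network on high-content fluorescence images. Human fetal neural progenitor spheres were dosed from day 0, normalised to DMSO.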

As a reminder, the AC50 is the concentration at which the activity in the assay is half-maximal. On to `CCNS(=O)(=O)C(F)(F)C(F)(F)C(F)(F)C(F)(F)C(F)(F)C(F)(F)C(F)(F)C(F)(F)F`, for which the result in assay [1], in assay [2], in [3] and in assay [4] was inactive. Moreover, the AC50 in [2] is 30 µM (active); in [3], 54.5 µM (active); in [4], 15.4 µM (active).

For `COC(=O)Nc1nc2ccccc2[nH]1`, the outcome in assay [5], in assay [8] and in assay [9] was inactive. Besides, the concentration at half-maximal activity (AC50) in assay [6] was 11.3 µM (active); in [7], 8.09 µM (active).

`[O-][Cl+]O`: the molecule was classed as inactive in [5], in assay [6], in assay [7], in assay [8] and in [9].

Turning to `CNC(=O)Oc1cccc2c1OC(C)(C)C2`, the outcome in [5], in assay [6], in assay [7], in assay [8], in assay [9] and in assay [10] was inactive.

Consider `OCCOCCO`, for which the outcome in [5], in assay [6], in assay [7], in [8], in [9] and in assay [10] was inactive.

Turning to `O=P(OCCCl)(OCCCl)OCCCl`, the result in assay [5], in assay [6], in assay [7], in assay [8] and in assay [9] was inactive.

In the case of `CC(C)COC(=O)c1ccccc1C(=O)OCC(C)C`, the result in assay [5], in assay [6], in assay [7], in assay [8], in assay [9] and in assay [10] was inactive.

As for `CCCCOC(=O)c1ccccc1C(=O)OCc1ccccc1`, the result in assay [5], in assay [6], in assay [8] and in [9] was inactive. The concentration at half-maximal activity (AC50) in [7] was 18.5 µM (active).

As for `COP(=S)(OC)SCN1C(=O)c2ccccc2C1=O`, the molecule was classed as inactive in assay [5], in assay [6], in assay [7], in assay [8], in assay [9] and in assay [10].

Consider `CC(C)(C)C(O)(CCc1ccc(Cl)cc1)Cn1cncn1` (configuration not stated), for which the result in assay [5], in assay [7], in assay [8], in [9] and in assay [10] was inactive.

In the case of `CCC[CH2][Sn]([Cl])([CH2]CCC)[CH2]CCC`, the AC50 is 0.325 µM (active) in [5]; 0.37 µM (active) in [6]; 0.386 µM (active) in [7]; 0.319 µM (active) in assay [8]; 0.284 µM (active) in [9]; 0.12 µM (active) in assay [10].
